# Source: PubChem BioAssay (NCI)
# The panel holds about 79,000 compounds, 15% with a hit somewhere; the sample as a whole holds those more often. Values without a mark were called inactive. Activity calls are given as the source filed them. No stated cut-off is given here; in the data, active means growth inhibition above about 70%; inactive means the rest.
# Assays:
# [1] = NCI Yeast Anticancer Drug Screen. Data for the rad50 strain (AID 155);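 further: 0% = growth of vehicle-only cultures of the same strain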; conditions: S. cerevisiae rad50 strain growth inhibition, hits give high values
# Method in brief: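 A DNA repair-deficient yeast mutant serves as the test organism; compound-induced growth inhibition is calculated against vehicle-treated cells.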
# [2] = NCI Yeast Anticancer Drug Screen. Data for the mec2-1 strain (AID 157); conditions: S. cerevisiae mec2-1 strain, hits give high values
# Method in brief: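 Readout is yeast growth inhibition, normalised to vehicle-treated controls, in the mec2-1 strain exposed to compound.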
# [3] = NCI Yeast Anticancer Drug Screen. Data for the sgs1 mgt1 strain (AID 161);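 further: 0% = growth of cultures given vehicle only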; conditions: S. cerevisiae sgs1 mgt1 strain, hits give high values
# Method in brief: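 Growth of a repair-deficient yeast mutant was monitored after compound treatment and expressed as inhibition relative to vehicle-treated cultures.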
# [4] = NCI Yeast Anticancer Drug Screen. Data for the cln2 rad14 strain (AID 165);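 further: 0% = growth equal to vehicle treated cultures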; conditions: S. cerevisiae cln2 rad14 strain, hits give high values
# Method in brief: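 Relative to vehicle controls, growth inhibition of compound-treated cln2 rad14 yeast was recorded.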
# [5] = NCI Yeast Anticancer Drug Screen. Data for the bub3 strain (AID 167); conditions: S. cerevisiae bub3 mutant strain, hits give high values
# Method in brief: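 Inhibition values come from growth of compound-treated mutant yeast normalised to vehicle-treated controls.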
# [6] = NCI Yeast Anticancer Drug Screen. Data for the mlh1 rad18 strain (AID 175); conditions: S. cerevisiae mlh1 rad18 strain growth inhibition, hits give high values
# Method in brief: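 Test agents were incubated with a yeast strain of defined genotype (DNA damage repair defect). Inhibition of growth was derived by comparison with vehicle-exposed cultures.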
# [7] = at 5.0 µM (retest, dose inferred, filed as 0.5)
# [8] = at 50.0 µM (retest, dose inferred, filed as 5.0)
Structure (SMILES),"growth inhibition [1, 7]","growth inhibition [1, 8]",growth inhibition ([1]; at 50.0 µM),"growth inhibition [2, 7]","growth inhibition [2, 8]",growth inhibition ([2]; at 50.0 µM),"growth inhibition [3, 7]","growth inhibition [3, 8]",growth inhibition ([3]; at 50.0 µM),"growth inhibition [4, 7]","growth inhibition [4, 8]",growth inhibition ([4]; at 50.0 µM),"growth inhibition [5, 7]","growth inhibition [5, 8]",growth inhibition ([5]; at 50.0 µM),"growth inhibition [6, 7]","growth inhibition [6, 8]",growth inhibition ([6]; at 50.0 µM)
O=C1CNCCCN2CCN(CCCNCC(=O)Nc3ccc(cc3)S(=O)(=O)c3ccc(cc3)NC(=O)CNCCCN3CCN(CCCNCC(=O)Nc4ccc(cc4)S(=O)(=O)c4ccc(cc4)N1)CC3)CC2,1%,99% (active),98.8% (active),-25%,99% (active),98.8% (active),-14%,99% (active),99% (active),-5%,99% (active),96.8% (active),-3%,99% (active),97.8% (active),-11%,99% (active),98.7% (active)
O=C1/C(=C/c2cccc(O)c2)COc2ccccc21,21%,95% (active),93.8% (active),34%,98% (active),96.1% (active),63%,98% (active),96.2% (active),9%,95% (active),91.6% (active),58%,95% (active),95.8% (active),77% (active),97% (active),96.8% (active)
O=C1C(Br)=C(C2CCCCC2)C(=O)c2ccccc21,54%,99% (active),101% (active),59%,100% (active),99.7% (active),78% (active),99% (active),99.6% (active),20%,99% (active),100% (active),24%,100% (active),99.5% (active),83% (active),99% (active),99.2% (active)
CCN(CC)CCOc1c(I)cc(I)cc1I,2%,98% (active),84.3% (active),0%,98% (active),82.4% (active),12%,99% (active),96.5% (active),7%,98% (active),98.2% (active),6%,98% (active),84.8% (active),1%,99% (active),99.2% (active)
CCOC(=O)c1ccccc1NC(OCC)C(=O)c1ccccc1 (configuration not stated) (tested in a mixture with another compound),-5%,70% (active),75% (active),5%,22%,63.9%,1%,69%,90.8% (active),-3%,12%,16.2%,-5%,71% (active),70% (active),0%,81% (active),90.7% (active)
CCCCCCCCCCNC(=O)CBr,2%,99% (active),83.7% (active),-2%,100% (active),64.8%,-3%,99% (active),-1.3%,5%,100% (active),18.9%,14%,99% (active),97.8% (active),6%,99% (active),94% (active)
CCOC(=O)C(=N\Nc1cccc(C)c1C)/C(C)=N\NC(N)=S,3%,35%,70.2% (active),9%,56%,38.2%,32%,76% (active),75.8% (active),-6%,14%,64.1%,3%,34%,59.7%,30%,81% (active),81.1% (active)
COC(=O)CSc1nc2[nH]c(SC)c(C(N)=O)c2c(=O)n1-c1ccccc1,-2%,-4%,2.35%,-2%,-22%,29.4%,3%,-7%,7.25%,-5%,3%,46.2%,18%,21%,7.8%,-14%,-19%,9.8%
O=C(Cc1ccccc1)OC(C(=O)c1ccccc1)c1ccccc1 (configuration not stated),4%,94% (active),-15.7%,7%,95% (active),10.3%,3%,93% (active),-0.1%,2%,90% (active),-12.3%,20%,92% (active),72.2% (active),4%,92% (active),-3.1%
C/C=C1/C=CC2c3[nH]c4ccccc4c3CCN2C1 (configuration not stated),-152%,-150%,5.35%,-51%,-57%,-0.8%,-62%,-67%,2.95%,-62%,-72%,38%,-73%,-81%,-13.4%,-137%,-107%,13%
CCCCC(O)CCCC,13%,17%,4.55%,14%,18%,8.65%,-5%,9%,15.8%,3%,13%,22.2%,43%,91% (active),64.2%,31%,25%,-7.1%
[Cl][Pt+2][Cl].[NH-]CC1(C[NH-])CCCC1,28%,40%,0.2%,14%,19%,0.9%,26%,39%,-26.1%,7%,30%,-3.1%,19%,34%,-19.2%,26%,72% (active),-30%
O=C(/C(=C\I)c1ccccc1)c1ccccc1,6%,6%,88.5% (active),-15%,-15%,92.5% (active),-8%,-8%,86.4% (active),-6%,-6%,89.9% (active),-24%,-24%,90.2% (active),-13%,-13%,86.7% (active)
CCCCCCCC/C=C\CCCCCCCC(=O)O (tested in a mixture with another compound),4%,97% (active),96.2% (active),-1%,100% (active),99.3% (active),3%,98% (active),89.7% (active),2%,96% (active),-53.9%,-2%,99% (active),95.3% (active),0%,96% (active),97.1% (active)
CC(O)(CO)CC(C)(O)CO (configuration not stated),-2%,-10%,12.9%,3%,-6%,-7.2%,-1%,-9%,1.8%,-2%,-14%,77% (active),2%,-1%,-1.05%,1%,-11%,-7.45%
Cc1cccc2c1Oc1cc(Cl)ccc1C2NC(=O)CCN1CCN(CCO)CC1 (configuration not stated),0%,29%,38%,-11%,-13%,-0.05%,-3%,6%,38.1%,11%,26%,25.6%,-8%,11%,39.4%,3%,29%,70.3% (active)
N#Cc1ccc(C2Oc3ccc(Cl)cc3C=C2[N+](=O)[O-])cc1 (configuration not stated),98% (active),99% (active),84.7% (active),100% (active),99% (active),75.7% (active),100% (active),99% (active),91.2% (active),98% (active),98% (active),88.7% (active),98% (active),98% (active),75.6% (active),99% (active),99% (active),83.3% (active)
CN(C)C(=O)/C=C/c1c[nH]c(=O)[nH]c1=O,-146%,-149%,-5.65%,-47%,-49%,-2.3%,-63%,-68%,1.05%,-58%,-64%,19.1%,-73%,-78%,-3.35%,-149%,-119%,2.75%
C=C(Br)CN1CCC2(c3ccccc3)C(O)C([Se]c3ccccc3)CCC12 (configuration not stated),85% (active),85% (active),83.1% (active),78% (active),78% (active),84% (active),81% (active),81% (active),78% (active),80% (active),80% (active),83.3% (active),84% (active),84% (active),84.8% (active),89% (active),89% (active),82.8% (active)
